Measurements as given in PubChem BioAssay (EPA / NIEHS).
Active and inactive are the calls of the source. Rule for the calls: active = hit-call score of the fitted dose curve at least 0.9, where 1 is the maximum; inactive = score below 0.9.

Legend:
[1] = ATG_E_Box_CIS: Attagene CIS-FACTORIAL HepG2 Assay for human Enhancer Box (E-box) (AID 2282936); conditions: HepG2 E-box cis-reporter transcription, actives raise or lower the signal
In short: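 Endogenous transcription factor activity was sensed in human HepG2 liver cells through transfected cis-promoter reporter units. After 24 h of dosing, total RNA was reverse-transcribed and reporter cDNA resolved by capillary electrophoresis.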

[2] = ATG_M_61_CIS: Attagene CIS-FACTORIAL HepG2 Assay for M61 Transcription Factor (Internal Marker) (AID 2282937); conditions: HepG2 Attagene CIS-FACTORIAL M61 internal marker reporter; actives raise or lower the signal
In short: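 Readout is reporter mRNA by RT-PCR, fluorescent primer extension and capillary electrophoresis, with gain or loss fitted relative to DMSO. Transfected HepG2 cells carrying endogenous-TF-driven cis reporters were exposed to chemicals for 24 hours.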

[3] = ATG_EGR_CIS: Attagene CIS-FACTORIAL HepG2 Assay for human Early Growth Response 1 (EGR1) (AID 2282938); conditions: HepG2 Attagene CIS-FACTORIAL EGR reporter mRNA; actives raise or lower the signal
In short: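 After 24 h compound exposure, RNA from reporter-transfected HepG2 cells was reverse-transcribed, PCR-amplified, fluorescently labelled and resolved by capillary electrophoresis. EGR1 reporter transcript changes, up or down, were fitted against DMSO, reflecting endogenous transcription-factor activity.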

[4] = ATG_M_19_CIS: Attagene CIS-FACTORIAL HepG2 Assay for M19 Transcription Factor (Internal Marker) (AID 2282939); conditions: HepG2 Attagene CIS-FACTORIAL M19 internal marker reporter; actives raise or lower the signal
In short: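 HepG2, MRTU transient transfection, 24 h dosing. Total RNA → RT-PCR → 6-FAM primer extension → HpaI digest → CE fluorescence. Bidirectional curve fit, DMSO negative control.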

[5] = ATG_Ets_CIS: Attagene CIS-FACTORIAL HepG2 Assay for human Erythroblast Transformation Specific (ETS) (AID 2282941); conditions: HepG2 ETS cis-reporter transcription, actives raise or lower the signal
In short: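 Bidirectional fit versus DMSO of reporter mRNA signal, detected by RT-PCR and capillary electrophoresis in HepG2 cells transiently transfected with cis-element reporters and dosed 24 h.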

[6] = target: Hepatocyte nuclear factor 3-beta (Homo sapiens) (UniProt Q9Y261); assay: ATG_FoxA2_CIS: Attagene CIS-FACTORIAL HepG2 Assay for human Forkhead box A2 (FOXA2) (AID 2282942); conditions: HepG2 cis-reporter transcription factor activity, 24 h; actives raise or lower the signal
Sequence of Hepatocyte nuclear factor 3-beta (Homo sapiens) (Q9Y261 whole entry, looked up): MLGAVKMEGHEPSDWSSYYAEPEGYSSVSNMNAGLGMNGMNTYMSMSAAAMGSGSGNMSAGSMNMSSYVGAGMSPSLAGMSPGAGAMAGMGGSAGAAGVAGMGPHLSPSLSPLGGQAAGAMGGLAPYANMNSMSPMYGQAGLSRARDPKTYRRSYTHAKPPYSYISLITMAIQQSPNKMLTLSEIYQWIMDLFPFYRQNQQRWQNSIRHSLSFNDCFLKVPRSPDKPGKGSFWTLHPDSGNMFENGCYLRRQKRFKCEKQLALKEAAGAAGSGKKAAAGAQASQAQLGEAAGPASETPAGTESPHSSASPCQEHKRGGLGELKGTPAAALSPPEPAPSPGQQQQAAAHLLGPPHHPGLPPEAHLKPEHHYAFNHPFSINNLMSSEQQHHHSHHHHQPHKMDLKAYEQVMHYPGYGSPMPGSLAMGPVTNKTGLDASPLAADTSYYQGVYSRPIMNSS
In short: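 Endogenous transcription factor activity is captured via cis-element-driven reporter transcripts in transfected HepG2. Total RNA taken at 24 h post-dosing; labelled RT-PCR products resolved by capillary electrophoresis. Gain or loss fitted versus DMSO.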

[7] = ATG_FoxO_CIS: Attagene CIS-FACTORIAL HepG2 Assay for human Forkhead box O (FoxO) (AID 2282943); conditions: HepG2 Attagene cis-reporter, FoxO element, mRNA; actives raise or lower the signal
In short: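 24 h chemical exposure, HepG2 with transient cis-MRTU transfection. RNA extraction, oligo(dT) RT, reporter-specific PCR, primer-extension labelling, HpaI digestion, CE fragment analysis; bidirectional fit, DMSO baseline.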

[8] = ATG_GATA_CIS: Attagene CIS-FACTORIAL HepG2 Assay for human GATA Binding Protein (AID 2282944); conditions: HepG2 GATA cis-element reporter, Attagene multiplex mRNA; actives raise or lower the signal
In short: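 Cells: HepG2, transiently transfected with cis-regulated reporter transcription units. Exposure: 24 h. Detection: RT-PCR plus capillary electrophoresis of FAM-labeled fragments. Analysis: bidirectional, DMSO as baseline.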

[9] = ATG_GLI_CIS: Attagene CIS-FACTORIAL HepG2 Assay for human Zinc Finger Protein GLI1 (AID 2282945); conditions: HepG2, Attagene cis-factorial reporter mRNA, GLI element; actives raise or lower the signal
In short: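 HepG2 cells transiently transfected with cis-promoter multiplexed reporter units report endogenous transcription factor activity. After 24 h chemical exposure, reporter mRNA was quantified by RT-PCR, 6-FAM labelling, HpaI digestion and capillary electrophoresis, with bidirectional fitting against DMSO.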

[10] = ATG_GRE_CIS: Attagene CIS-FACTORIAL HepG2 Assay for human Glucocorticoid Response Elements (GRE) (AID 2282947); conditions: HepG2 GRE cis-reporter, Attagene multiplex mRNA; actives raise or lower the signal
In short: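 Cells (HepG2) bearing transfected cis-promoter reporter transcription units were treated with chemical for 24 hours. Reporter mRNA was measured via RT-PCR with capillary electrophoresis, and activity was fitted in both directions relative to DMSO.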

[11] = ATG_ISRE_CIS: Attagene CIS-FACTORIAL HepG2 Assay for human Interferon Regulatory Factor 1 (IRF1) binding to an Interferon-Stimulated Response Element (ISRE) (AID 2282948); conditions: HepG2 ISRE cis-reporter (Attagene), mRNA transcription readout; actives raise or lower the signal
In short: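 Uses HepG2 liver cells transfected with cis-regulated reporters and measures mRNA 24 h post-dosing through RT-PCR, primer-extension labelling and capillary electrophoresis, with DMSO as negative control.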

[12] = ATG_M_32_CIS: Attagene CIS-FACTORIAL HepG2 Assay for M32 Transcription Factor (Internal Marker) (AID 2282949); conditions: HepG2 Attagene cis-factorial M32 reporter, mRNA; actives raise or lower the signal;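 note: background control marker of the multiplexed CIS panel rather than a real target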
In short: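 HepG2 human liver cells transiently transfected with cis-promoter-driven multiple reporter transcription units, dosed 24 h. Reporter mRNA quantified by RT-PCR, FAM-labelled primer extension, HpaI digest and capillary electrophoresis; bidirectional fit versus DMSO baseline.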

[13] = ATG_M_06_CIS: Attagene CIS-FACTORIAL HepG2 Assay for M06 Transcription Factor (Internal Marker) (AID 2282950); conditions: HepG2 Attagene CIS-FACTORIAL M06 internal marker reporter; actives raise or lower the signal
In short: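 Measured 24 h post-dosing in transiently transfected HepG2 cells, this internal-marker endpoint reports reporter mRNA via RT-PCR with fluorescent primer extension and capillary electrophoresis. DMSO served as negative control and baseline for bidirectional fitting.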

[14] = target: Hypoxia-inducible factor 1-alpha (Homo sapiens) (UniProt Q16665); assay: ATG_HIF1a_CIS: Attagene CIS-FACTORIAL HepG2 Assay for human Hypoxia Inducible Factor 1 (HIF1A) (AID 2282951); conditions: HepG2 Attagene cis-factorial HIF1a reporter transcription; actives raise or lower the signal
Sequence of Hypoxia-inducible factor 1-alpha (Homo sapiens) (Q16665 whole entry, looked up): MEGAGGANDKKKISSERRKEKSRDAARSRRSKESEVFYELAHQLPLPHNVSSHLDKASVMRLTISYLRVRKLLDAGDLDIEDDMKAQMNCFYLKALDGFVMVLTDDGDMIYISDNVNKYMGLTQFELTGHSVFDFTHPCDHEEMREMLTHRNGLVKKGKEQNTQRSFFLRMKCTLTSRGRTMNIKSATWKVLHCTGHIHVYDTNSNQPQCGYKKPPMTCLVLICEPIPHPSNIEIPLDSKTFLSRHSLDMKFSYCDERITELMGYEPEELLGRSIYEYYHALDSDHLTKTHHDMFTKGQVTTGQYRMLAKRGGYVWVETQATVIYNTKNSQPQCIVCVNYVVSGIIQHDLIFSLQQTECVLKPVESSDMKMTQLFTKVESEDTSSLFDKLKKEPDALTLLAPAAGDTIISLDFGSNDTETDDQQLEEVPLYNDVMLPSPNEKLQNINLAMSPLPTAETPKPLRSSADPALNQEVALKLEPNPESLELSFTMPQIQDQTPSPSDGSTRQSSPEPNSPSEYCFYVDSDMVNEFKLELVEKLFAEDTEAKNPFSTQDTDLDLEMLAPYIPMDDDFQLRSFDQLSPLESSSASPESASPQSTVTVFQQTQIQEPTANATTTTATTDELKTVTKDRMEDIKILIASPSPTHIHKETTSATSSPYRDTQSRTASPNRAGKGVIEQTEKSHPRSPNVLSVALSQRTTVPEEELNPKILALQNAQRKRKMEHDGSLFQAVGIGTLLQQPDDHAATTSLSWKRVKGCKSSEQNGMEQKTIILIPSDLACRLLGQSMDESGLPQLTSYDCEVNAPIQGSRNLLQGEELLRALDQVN
In short: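 Activity is fitted in both directions relative to DMSO. Reporter transcripts are read by RT-PCR, fluorescent primer extension and capillary electrophoresis after 24 h chemical treatment. The cells are HepG2 carrying transiently transfected cis-element-driven reporter units responding to endogenous factors.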

[15] = target: Hepatocyte nuclear factor 6 (Homo sapiens) (UniProt Q9UBC0); assay: ATG_HNF6_CIS: Attagene CIS-FACTORIAL HepG2 Assay for human Hepatocyte Nuclear Factor 6 (HNF6) (AID 2282952); conditions: HepG2 Attagene cis-factorial HNF6 reporter transcription; actives raise or lower the signal
Sequence of Hepatocyte nuclear factor 6 (Homo sapiens) (Q9UBC0 whole entry, looked up, the tested form may be a part): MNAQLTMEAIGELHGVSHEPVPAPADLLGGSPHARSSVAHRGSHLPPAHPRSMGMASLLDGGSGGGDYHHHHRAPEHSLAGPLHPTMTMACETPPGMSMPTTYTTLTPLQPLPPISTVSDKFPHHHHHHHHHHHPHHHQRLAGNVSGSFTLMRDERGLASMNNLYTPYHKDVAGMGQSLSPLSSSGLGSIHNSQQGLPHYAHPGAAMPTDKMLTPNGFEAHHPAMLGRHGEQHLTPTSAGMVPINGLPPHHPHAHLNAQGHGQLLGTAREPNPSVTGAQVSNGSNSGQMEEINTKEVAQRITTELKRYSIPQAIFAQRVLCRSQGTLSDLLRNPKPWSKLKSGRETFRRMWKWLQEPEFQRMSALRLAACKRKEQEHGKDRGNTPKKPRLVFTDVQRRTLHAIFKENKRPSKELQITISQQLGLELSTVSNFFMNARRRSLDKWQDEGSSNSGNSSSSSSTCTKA
In short: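 Twenty-four-hour chemical treatment of reporter-transfected HepG2 cells precedes RNA isolation, DNase-treated reverse transcription and PCR of reporter sequences. Labelled fragments are sized by capillary electrophoresis and fitted bidirectionally versus DMSO.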

[16] = target: Heat shock factor protein 1 (Homo sapiens) (UniProt Q00613); assay: ATG_HSE_CIS: Attagene CIS-FACTORIAL HepG2 Assay for human Heat Shock Transcription Factor 1 (HSE) (AID 2282953); conditions: HepG2 HSE cis-reporter, Attagene RNA transcription; actives raise or lower the signal
Sequence of Heat shock factor protein 1 (Homo sapiens) (Q00613 whole entry, looked up): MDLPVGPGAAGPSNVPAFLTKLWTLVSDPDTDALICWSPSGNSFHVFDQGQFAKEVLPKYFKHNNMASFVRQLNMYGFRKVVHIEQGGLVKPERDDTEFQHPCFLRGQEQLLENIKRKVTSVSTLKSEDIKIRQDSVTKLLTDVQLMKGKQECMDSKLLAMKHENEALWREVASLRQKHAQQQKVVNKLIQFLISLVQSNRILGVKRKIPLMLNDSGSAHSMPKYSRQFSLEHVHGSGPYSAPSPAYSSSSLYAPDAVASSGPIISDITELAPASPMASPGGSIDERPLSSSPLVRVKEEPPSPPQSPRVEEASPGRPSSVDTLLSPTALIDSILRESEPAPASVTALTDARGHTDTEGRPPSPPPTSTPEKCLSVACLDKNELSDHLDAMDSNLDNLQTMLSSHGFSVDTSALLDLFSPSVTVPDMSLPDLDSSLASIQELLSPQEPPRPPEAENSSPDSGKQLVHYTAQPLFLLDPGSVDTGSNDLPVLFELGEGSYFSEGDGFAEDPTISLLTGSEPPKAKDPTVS
In short: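 Reporter mRNA induction in HepG2 is measured 24 h after dosing, using transiently transfected multiplexed cis-regulated reporter units. Signal comes from capillary electrophoresis of labelled RT-PCR products, with DMSO as negative control.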

[17] = ATG_MRE_CIS: Attagene CIS-FACTORIAL HepG2 Assay for human Metal Responsive Element (MRE) (AID 2282954); conditions: HepG2 MRE cis-reporter transcription, Attagene multiplex; actives raise or lower the signal
In short: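 Cells were transfected with cis-promoter reporter transcription units, then dosed for 24 h. RNA was reverse-transcribed, amplified, fluorescently labelled and resolved by capillary electrophoresis, and activity was fitted in both directions relative to DMSO.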

[18] = ATG_PBREM_CIS: Attagene CIS-FACTORIAL HepG2 Assay for human Phenobarbital-responsive Enhancer Module (PBREM) (AID 2282955); conditions: HepG2 PBREM cis-reporter, Attagene multiplexed transcription; actives raise or lower the signal
In short: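 Endogenous transcription factor activity was read from reporter transcripts in transiently transfected human HepG2 liver cells after 24 h dosing. RT-PCR products were fluorescently labelled, HpaI-cut and sized by capillary electrophoresis; activity fitted bidirectionally against DMSO baseline.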

Measured: AC50

COC(=O)Nc1nc2ccccc2[nH]1
inactive: all assays above

c1ccc2c(c1)oc1ccccc12
not listed: [18]
inactive: all other assays above

O=Cc1ccco1
not listed: [10] | [18]
inactive: all other assays above

CC(O)CCO (stereo not drawn)
not listed: [10] | [18]
inactive: all other assays above

Oc1ccccc1Cl
inactive: all assays above

C=CCc1ccc2c(c1)OCO2
not listed: [10] | [18]
inactive: all other assays above

Nc1cc(Cl)cc(C(=O)O)c1Cl
not listed: [10]
inactive: all other assays above

Nc1ccc(Oc2ccc(N)cc2)cc1
not listed: [18]
inactive: all other assays above

CC(C)(C)OOC(C)(C)CCC(C)(C)OOC(C)(C)C
inactive: all assays above

N#CC(Br)(Br)C(N)=O
not listed: [10] | [18]
inactive: all other assays above

CCCCOC(=O)c1ccccc1C(=O)OCc1ccccc1
inactive: all assays above

COC(=O)c1ccccc1N
inactive: all assays above

c1ccc(N=Nc2ccccc2)cc1
not listed: [18]
inactive: all other assays above

Clc1ccc(Cl)c(Cl)c1
not listed: [10] | [16]
inactive: all other assays above

[Cl-].[Cl-].[Hg+2]
active: [14] 33.4 µM
not listed: [10] | [18]
inactive: all other assays above

[As]#[In]
not listed: [18]
inactive: all other assays above

Oc1ccc2ccc3cccc4ccc1c2c34
active: [14] 0.00117 µM
inactive: all other assays above

O=C(O)C1C2CCC(O2)C1C(=O)O (stereo not drawn)
active: [9] 100 µM | [11] 61.9 µM | [12] 159 µM | [17] 149 µM
not listed: [14] | [18]
inactive: all other assays above

CCCSC(=O)N(CCC)CCC
inactive: all assays above

c1ccc(C2CO2)cc1 (stereo not drawn)
not listed: [18]
inactive: all other assays above

Cc1ccc(N)cc1
not listed: [10] | [18]
inactive: all other assays above

c1ccc2c(c1)-c1cccc3cccc-2c13
active: [4] 0.00801 µM | [12] 0.00928 µM
not listed: [10] | [18]
inactive: all other assays above

C1=Cc2cccc3cccc1c23
inactive: all assays above

CC(C)(C)C(O)(CCc1ccc(Cl)cc1)Cn1cncn1 (stereo not drawn)
active: [17] 100 µM
inactive: all other assays above

Cc1ccc(N=C=O)cc1N=C=O
not listed: [16] | [18]
inactive: all other assays above

CC(C)(C)OOC(=O)c1ccccc1
active: [7] 156 µM | [17] 147 µM
not listed: [18]
inactive: all other assays above

CCCCC(CC)COC(=O)c1ccc(C(=O)OCC(CC)CCCC)c(C(=O)OCC(CC)CCCC)c1 (stereo not drawn)
not listed: [18]
inactive: all other assays above
